Measurements from PubChem BioAssay (NCATS).
Calls of active or inactive are those of the source. A call without a number means that no potency is given here. Calls follow the shape of the dose curve; as a rule, active = well fitted inhibition curve with a large enough effect; inconclusive = small, poorly fitted or top-dose-only effect; inactive = flat fitted curve, though single readings scatter.

Target: Phosphoglycerate kinase, glycosomal (Trypanosoma brucei brucei) (UniProt P07378)
Assay: qHTS Validation Assay to Find Inhibitors of Phosphoglycerate Kinase (AID 504547)
Settings: enzymatic PGK inhibition, coupled luminescence read-out; series mostly up to 57.5 µM
Excerpt: NIH Molecular Libraries Probe Production Network [MLPCN]
NIH Chemical Genomics Center [NCGC]
PI Name: Malcolm Walkinshaw, University of Edinburgh
Several species of the Trypanosomatidae family of parasitic protozoans cause a spectrum of diseases
throughout the tropical and subtropical world. Sleeping sickness, caused by two subspecies of Trypanosoma brucei, is endemic to areas of sub-Saharan Africa, while Chagas disease, a manifestation of Trypanosoma cruzi infection, is prevalent throughout Central and South America. In addition, many species of Leishmania are responsible for a range of cutaneous and visceral diseases, causing ulcers, destructive lesions and kalaazar, a lethal infection of the viscera. Collectively, these organisms infect 30 million people worldwide (~500 million live in endemic areas), and account for ~130,000 deaths annually. Given their debilitating and prevalent nature, trypanosomatid parasites impose a heavy medical, economic and social burden on entire populations, primarily in the developing world. The problem is further exacerbated by the fact that existing treatments have progressed little in the past 50 years, and current drugs show high toxicity and poor efficacy.
Blood-stream stages of T. brucei are entirely dependent on glycolysis as a source of ATP, and the tricarboxylic acid cycle and oxidative phosphorylation are both repressed. Glycolysis in axenically cultured T. cruzi, representing the intracellular pathogenic stage, is also essential for these parasites. […] Previous studies have shown that the glycolytic enzyme, phosphoglycerate kinase (PGK), is a viable target for drugs to kill these parasites.
NCGC Assay Protocol Summary:
Briefly, 3ul of substrate/PGK buffer (columns 1,2,5-48) are dispensed into Greiner white solid bottom 1536-well assay plates; columns 3-4 receive only TEA buffer as 0x PGK controls. Compounds are then transferred via Kalypsys pin tool equipped with 1536-pin array (10nl slotted pins, V&P Scientific, San Diego, CA). Following addition of compound, 1ul of GAPDH (100nM final concentration, all columns) is added to initiate the reaction (this upstream coupling enzyme is necessary for in-well production of PGK substrate, 1,3-bisphosphoglycerate (1,3-BPG), which is unstable and not commercially available). The plates are then incubated at room temperature for 60 minutes. Kinase-Glo Plus reagent is added (2ul) and plates incubated for 10 minutes, before being transferred to a ViewLux high-throughput CCD imager (PerkinElmer) wherein single end-point measurements of luminescence are acquired using a clear filter. All reagents are diluted in an assay buffer consisting of 100mM TEA (pH 7.6), 5mM MgCl2 and 0.01% Tween-20.
Potency is read from the fitted curve at half-maximal effect.

Chain of Phosphoglycerate kinase, glycosomal (Trypanosoma brucei brucei) (P07378 whole entry, looked up): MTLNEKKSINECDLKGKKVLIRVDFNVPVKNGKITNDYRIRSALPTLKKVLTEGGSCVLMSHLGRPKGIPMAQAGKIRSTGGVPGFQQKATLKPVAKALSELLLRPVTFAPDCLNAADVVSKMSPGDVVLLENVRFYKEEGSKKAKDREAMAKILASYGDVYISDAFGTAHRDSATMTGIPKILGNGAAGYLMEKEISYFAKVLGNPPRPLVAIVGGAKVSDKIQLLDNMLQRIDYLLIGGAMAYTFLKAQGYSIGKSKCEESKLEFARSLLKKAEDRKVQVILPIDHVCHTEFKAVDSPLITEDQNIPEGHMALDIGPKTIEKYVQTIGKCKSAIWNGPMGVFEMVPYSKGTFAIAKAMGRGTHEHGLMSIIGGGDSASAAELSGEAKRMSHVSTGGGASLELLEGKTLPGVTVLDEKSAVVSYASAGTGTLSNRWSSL

| Structure (SMILES) | Potency |
| --- | --- |
| O=[N+]([O-])c1cccc2cn[nH]c12 | inactive |
| CN1C2CCC1CC(OC(c1ccccc1)c1ccccc1)C2 (stereo not given) | inactive |
| O=c1[nH]c2cc(Cl)ccc2c(O)c1-c1ccc(Oc2ccccc2)cc1 | inactive |
| N[C@@H](Cc1ccc(O)c(I)c1)C(=O)O | inactive |
| CCCCCCC/C=C\CCCCCCCCC(=O)O | inactive |
| CC(=O)NCCc1c[nH]c2ccc(O)cc12 | inactive |
| O=c1ccn([C@@H]2O[C@H](COP(=O)(O)OP(=O)(O)O)[C@@H](O)[C@H]2O)c(=O)[nH]1 | inactive |
| NC(=O)CC[C@H](N)C(=O)O | inactive |
| O=C(O)/C=C/c1cnc[nH]1 | inactive |
| O=C(O)C1=CC(=C(c2ccc(O)c(C(=O)O)c2)c2ccc(O)c(C(=O)O)c2)C=CC1=O | 75.7 nM (active) |
| C=CCN1CCc2c(cc(O)c(O)c2Cl)C(c2ccccc2)C1 (stereo not given) | inactive |
| CCCCCCN(CCCCCC)C(=O)Cc1c(-c2ccc(F)cc2)[nH]c2ccccc12 | inactive |
| CCCCCCCCCCCCCCC[C@H](O)[C@H](N)CO | inactive |
| COc1ccc2c(c1)c(CC(=O)O)c(C)n2C(=O)c1ccccc1 | inactive |
| COC1(C2=NCCN2)COc2ccccc2O1 (stereo not given) | inactive |
| CCN1C(=O)C=CC1=O | inactive |
| NS(=O)(=O)c1cccc2c1c([N+](=O)[O-])cc1nc(O)c(O)nc12 | inactive |
| NCC(O)C1CCCCCCC1 (stereo not given) | inactive |
| O=C(O)c1ccccc1Nc1cccc(OCc2ccc3ccccc3n2)c1 | inactive |
| CCCCCCCCCCC(C)(C)C(=O)Nc1c(OC)cc(OC)cc1OC | inactive |

| Structure (SMILES) | Potency |
| --- | --- |
| c1ccc(CN2CCC3(CCCc4ccccc43)CC2)cc1 | inactive |
| O=C(O)C1=CCCNC1 | inactive |
| CNCCc1cnc(CCC(c2ccccc2)c2ccccc2)[nH]1 | inactive |
| CN(CC[C@@H](Oc1ccc(C(F)(F)F)cc1)c1ccccc1)CC(=O)O | inactive |
| CCCCCCCCCCC/C=C\C(C)(C)/C=C\CCCC(=O)O | inactive |
| O=c1onc2n1-c1cc(Br)ccc1OC2 | inactive |
| COc1cc(N)c(Cl)cc1C(=O)OCCN1CCCCC1 | inactive |
| O=C(O)C1=CCNCC1 | inactive |
| O=C(O)[C@H]1NCCC[C@H]1C(=O)O | inactive |
| C=C1C[C@@]23CC[C@H]4[C@@](C)(CCC[C@@]4(C)C(=O)O)[C@@H]2CC[C@]1(O)C3 | inactive |
| CCCCCC(O)CCCC(=O)O (stereo not given) | inactive |
| C[C@H](O)C(=O)C1=Nc2c(nc(N)[nH]c2=O)NC1 | inactive |
| CCN(CC)CCOC(=O)c1cc(Cl)c(N)cc1OC | inactive |
| O=C(N[C@@H](Cc1ccccc1)C(=O)CCl)OCc1ccccc1 | inactive |
| CC(=O)C(C)=O | inactive |
| CC(C)(C)c1cc(/C=C(\C#N)C(N)=S)cc(C(C)(C)C)c1O | inactive |
| N[C@H](C(=O)O)c1cc(O)cc(O)c1 | inactive |
| N=C(N)c1ccc(OCCCCCOc2ccc(C(=N)N)cc2)cc1 (tested in a mixture with another compound) | inactive |
| CCCn1c(=O)c(C)cn2nc(N)nc12 | inactive |
| NOCC(=O)O | inactive |
